Legend:
Assay in all cases: DAPPL (digital affinity profiling via proximity ligation, sequencing); 10 mM Tris-HCl pH 7.5, 50 mM NaCl, 1 mM DTT, 4% glycerol, room temperature, 30 min; GST-TFs on glutathione beads, 16-mer random dsDNA library, 0.1% formaldehyde crosslink after washing; high values mean tight binding
[1] = target: T1, FLI1 (Homo sapiens, UniProt Q01543 1-452); conditions: protein: recombinant; tags: N-terminal GST; dsDNA, one strand shown
T1 sequence: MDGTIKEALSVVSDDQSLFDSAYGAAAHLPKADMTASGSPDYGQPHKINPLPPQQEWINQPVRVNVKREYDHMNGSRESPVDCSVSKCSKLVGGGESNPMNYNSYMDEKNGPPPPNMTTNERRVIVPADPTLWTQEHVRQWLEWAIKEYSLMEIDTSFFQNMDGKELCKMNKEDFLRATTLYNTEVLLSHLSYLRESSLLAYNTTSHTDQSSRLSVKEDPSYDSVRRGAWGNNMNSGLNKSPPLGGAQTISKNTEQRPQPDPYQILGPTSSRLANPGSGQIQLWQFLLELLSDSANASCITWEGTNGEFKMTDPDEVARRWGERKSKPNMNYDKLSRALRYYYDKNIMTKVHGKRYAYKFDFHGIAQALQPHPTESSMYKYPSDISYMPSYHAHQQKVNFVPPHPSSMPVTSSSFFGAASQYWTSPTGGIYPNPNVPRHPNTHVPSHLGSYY
Summary of the method: (§1)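 Binding signal is given per hexamer as its read frequency for a factor divided by its frequency in the tag-only sample. GST-fused human transcription factors were expressed in yeast, captured on glutathione beads, barcoded with DNA and pooled with that sample, then incubated with 200 nmole of a 16-mer random double-stranded DNA library in Tris/NaCl/DTT/glycerol buffer for 30 min at room temperature. The pools were then washed, crosslinked, proximity-ligated, amplified by PCR and sequenced on an Illumina NextSeq500.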

[2] = target: T2, ELK1 (Homo sapiens, UniProt P19419 1-428); conditions: protein: recombinant; tags: N-terminal GST; dsDNA, one strand shown
T2 sequence: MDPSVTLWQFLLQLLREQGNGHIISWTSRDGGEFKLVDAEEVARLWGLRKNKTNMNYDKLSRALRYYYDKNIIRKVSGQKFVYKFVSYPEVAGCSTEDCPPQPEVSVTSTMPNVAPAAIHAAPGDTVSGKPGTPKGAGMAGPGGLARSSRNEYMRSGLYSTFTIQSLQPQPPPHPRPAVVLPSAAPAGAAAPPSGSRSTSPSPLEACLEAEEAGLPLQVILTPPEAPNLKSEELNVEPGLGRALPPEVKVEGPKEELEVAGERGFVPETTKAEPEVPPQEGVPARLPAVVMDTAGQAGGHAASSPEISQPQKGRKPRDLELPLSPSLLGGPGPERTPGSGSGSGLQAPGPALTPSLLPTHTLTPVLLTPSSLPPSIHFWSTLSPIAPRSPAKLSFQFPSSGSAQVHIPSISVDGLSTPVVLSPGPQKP
Summary of the method: as §1

[3] = target: T3, GABPA (Homo sapiens, UniProt Q06546 1-454); conditions: protein: recombinant; tags: N-terminal GST; dsDNA, one strand shown
T3 sequence: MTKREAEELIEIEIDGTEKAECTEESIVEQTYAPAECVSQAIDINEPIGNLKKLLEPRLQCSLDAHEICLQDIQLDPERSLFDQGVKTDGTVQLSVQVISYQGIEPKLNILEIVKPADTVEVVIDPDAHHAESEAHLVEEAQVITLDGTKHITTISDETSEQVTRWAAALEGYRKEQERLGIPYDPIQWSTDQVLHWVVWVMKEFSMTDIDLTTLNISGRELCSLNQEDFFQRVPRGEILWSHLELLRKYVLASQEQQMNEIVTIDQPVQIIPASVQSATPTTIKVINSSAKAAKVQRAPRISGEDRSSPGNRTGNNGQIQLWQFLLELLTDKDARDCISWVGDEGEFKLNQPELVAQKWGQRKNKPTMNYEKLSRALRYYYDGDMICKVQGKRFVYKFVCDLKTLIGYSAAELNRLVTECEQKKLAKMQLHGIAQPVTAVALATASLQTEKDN
Summary of the method: as §1

[4] = target: T4, ERG (Homo sapiens, UniProt P11308 1-479); conditions: protein: recombinant; tags: N-terminal GST; dsDNA, one strand shown
T4 sequence: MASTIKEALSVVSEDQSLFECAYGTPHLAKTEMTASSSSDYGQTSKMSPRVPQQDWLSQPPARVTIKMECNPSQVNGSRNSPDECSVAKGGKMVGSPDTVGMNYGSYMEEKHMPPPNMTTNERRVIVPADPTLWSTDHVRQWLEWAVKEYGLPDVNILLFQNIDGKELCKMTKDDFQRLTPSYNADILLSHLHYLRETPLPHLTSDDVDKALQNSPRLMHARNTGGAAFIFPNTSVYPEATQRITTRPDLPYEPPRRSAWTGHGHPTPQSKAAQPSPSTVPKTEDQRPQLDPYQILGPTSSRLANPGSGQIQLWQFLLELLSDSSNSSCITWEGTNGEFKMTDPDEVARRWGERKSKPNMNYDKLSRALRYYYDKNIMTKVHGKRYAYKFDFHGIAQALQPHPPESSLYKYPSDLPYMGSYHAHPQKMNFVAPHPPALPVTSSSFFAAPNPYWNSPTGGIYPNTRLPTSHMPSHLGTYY
Summary of the method: as §1

[5] = target: ELF1 (Homo sapiens, UniProt P32519 1-619); conditions: protein: recombinant; tags: N-terminal GST; dsDNA, one strand shown
Summary of the method: as §1

[6] = target: T5, EHF (Homo sapiens, UniProt Q9NZC4 1-300); conditions: protein: recombinant; tags: N-terminal GST; dsDNA, one strand shown
T5 sequence: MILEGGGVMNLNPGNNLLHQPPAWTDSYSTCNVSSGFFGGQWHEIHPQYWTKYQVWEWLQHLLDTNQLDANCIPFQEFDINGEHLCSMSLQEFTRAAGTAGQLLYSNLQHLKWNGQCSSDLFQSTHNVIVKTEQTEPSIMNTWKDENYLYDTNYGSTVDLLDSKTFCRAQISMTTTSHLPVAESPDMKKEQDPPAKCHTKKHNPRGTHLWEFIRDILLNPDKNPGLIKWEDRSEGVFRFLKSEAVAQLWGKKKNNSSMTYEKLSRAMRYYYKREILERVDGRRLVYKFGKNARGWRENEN
Summary of the method: as §1

[7] = target: SPI1 (Homo sapiens, UniProt P17947 1-270); conditions: protein: recombinant; tags: N-terminal GST; dsDNA, one strand shown
Summary of the method: as §1

[8] = target: SPIB (Homo sapiens, UniProt Q01892 1-262); conditions: protein: recombinant; tags: N-terminal GST; dsDNA, one strand shown
Summary of the method: as §1

[9] = target: T6, ELK3 (Homo sapiens, UniProt P41970 1-407); conditions: protein: recombinant; tags: N-terminal GST; dsDNA, one strand shown
T6 sequence: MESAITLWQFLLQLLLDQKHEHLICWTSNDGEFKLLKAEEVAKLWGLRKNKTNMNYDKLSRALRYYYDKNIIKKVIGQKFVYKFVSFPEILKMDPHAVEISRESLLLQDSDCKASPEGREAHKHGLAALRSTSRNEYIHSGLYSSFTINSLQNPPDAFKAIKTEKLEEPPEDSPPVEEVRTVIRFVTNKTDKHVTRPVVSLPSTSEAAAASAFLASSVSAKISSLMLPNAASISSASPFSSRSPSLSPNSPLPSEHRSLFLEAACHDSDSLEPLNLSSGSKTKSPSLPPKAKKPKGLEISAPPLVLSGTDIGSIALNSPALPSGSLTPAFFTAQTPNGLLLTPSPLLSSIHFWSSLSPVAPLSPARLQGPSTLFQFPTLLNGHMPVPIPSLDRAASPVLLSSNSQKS
Summary of the method: as §1

[10] = target: T7, FEV (Homo sapiens, UniProt Q99581 1-238); conditions: protein: recombinant; tags: N-terminal GST; dsDNA, one strand shown
T7 sequence: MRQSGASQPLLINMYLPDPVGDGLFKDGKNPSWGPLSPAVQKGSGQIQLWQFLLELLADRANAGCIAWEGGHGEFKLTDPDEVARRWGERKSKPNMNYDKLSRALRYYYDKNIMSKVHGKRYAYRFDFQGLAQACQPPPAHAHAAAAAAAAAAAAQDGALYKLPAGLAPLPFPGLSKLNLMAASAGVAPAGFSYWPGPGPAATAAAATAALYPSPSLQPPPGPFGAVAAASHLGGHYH
Summary of the method: as §1

[11] = target: ETV5 (Homo sapiens, UniProt P41161 1-510); conditions: protein: recombinant; tags: N-terminal GST; dsDNA, one strand shown
Summary of the method: as §1

[12] = target: HSF1 (Homo sapiens, UniProt Q00613 1-529); conditions: protein: recombinant; tags: N-terminal GST; chain copies: 3; dsDNA, one strand shown
Summary of the method: as §1

[13] = target: T8, SPIC (Homo sapiens, UniProt Q8N5J4 1-248); conditions: protein: recombinant; tags: N-terminal GST; dsDNA, one strand shown
T8 sequence: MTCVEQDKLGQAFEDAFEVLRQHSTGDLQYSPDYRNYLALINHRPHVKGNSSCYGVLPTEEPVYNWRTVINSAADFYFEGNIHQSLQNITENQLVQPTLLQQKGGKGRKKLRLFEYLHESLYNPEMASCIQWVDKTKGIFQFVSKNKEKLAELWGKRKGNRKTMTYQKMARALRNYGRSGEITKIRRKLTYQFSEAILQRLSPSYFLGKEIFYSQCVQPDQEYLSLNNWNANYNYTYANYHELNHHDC
Summary of the method: as §1

[14] = target: ELF4 (Homo sapiens, UniProt Q99607 1-663); conditions: protein: recombinant; tags: N-terminal GST; dsDNA, one strand shown
Summary of the method: as §1

[15] = target: T9, ELK4 (Homo sapiens, UniProt P28324-2 1-405); conditions: protein: recombinant; tags: N-terminal GST; dsDNA, one strand shown
T9 sequence: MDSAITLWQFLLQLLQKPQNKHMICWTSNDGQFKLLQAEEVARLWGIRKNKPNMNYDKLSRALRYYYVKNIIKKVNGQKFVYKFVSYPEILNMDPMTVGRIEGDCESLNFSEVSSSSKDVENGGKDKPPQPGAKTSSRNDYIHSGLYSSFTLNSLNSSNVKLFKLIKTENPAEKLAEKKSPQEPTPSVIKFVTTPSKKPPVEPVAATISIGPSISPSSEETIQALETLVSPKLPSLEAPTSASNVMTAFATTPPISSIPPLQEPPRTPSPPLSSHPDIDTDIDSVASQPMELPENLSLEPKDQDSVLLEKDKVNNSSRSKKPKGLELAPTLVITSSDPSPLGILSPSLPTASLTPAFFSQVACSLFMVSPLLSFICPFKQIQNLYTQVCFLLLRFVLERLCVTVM
Summary of the method: as §1

[16] = target: T10, ETV2 (Homo sapiens, UniProt O00321 1-342); conditions: protein: recombinant; tags: N-terminal GST; dsDNA, one strand shown
T10 sequence: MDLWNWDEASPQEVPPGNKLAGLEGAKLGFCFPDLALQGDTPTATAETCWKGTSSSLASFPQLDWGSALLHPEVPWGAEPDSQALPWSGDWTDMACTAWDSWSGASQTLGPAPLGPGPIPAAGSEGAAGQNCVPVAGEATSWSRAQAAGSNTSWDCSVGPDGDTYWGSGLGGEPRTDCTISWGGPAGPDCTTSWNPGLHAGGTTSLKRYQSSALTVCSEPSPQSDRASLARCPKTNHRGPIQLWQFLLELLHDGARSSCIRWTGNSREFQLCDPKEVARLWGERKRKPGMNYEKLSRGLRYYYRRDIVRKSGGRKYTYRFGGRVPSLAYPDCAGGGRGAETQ
Summary of the method: as §1

[17] = target: T11, ELF3 (Homo sapiens, UniProt P78545 1-371); conditions: protein: recombinant; tags: N-terminal GST; dsDNA, one strand shown
T11 sequence: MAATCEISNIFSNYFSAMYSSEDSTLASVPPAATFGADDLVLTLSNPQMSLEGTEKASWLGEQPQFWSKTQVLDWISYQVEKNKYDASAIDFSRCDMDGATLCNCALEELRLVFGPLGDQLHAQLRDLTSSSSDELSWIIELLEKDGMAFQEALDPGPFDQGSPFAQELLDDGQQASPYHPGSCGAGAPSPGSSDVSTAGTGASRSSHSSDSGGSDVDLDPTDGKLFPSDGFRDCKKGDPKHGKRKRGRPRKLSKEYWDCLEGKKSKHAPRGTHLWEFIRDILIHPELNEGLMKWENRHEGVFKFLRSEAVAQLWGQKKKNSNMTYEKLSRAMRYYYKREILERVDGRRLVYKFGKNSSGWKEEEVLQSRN
Summary of the method: as §1

[18] = target: CRX (Homo sapiens, UniProt O43186 1-299); conditions: protein: recombinant; tags: N-terminal GST; dsDNA, one strand shown
Summary of the method: as §1

[19] = target: ETV1 (Homo sapiens, UniProt P50549 1-477); conditions: protein: recombinant; tags: N-terminal GST; dsDNA, one strand shown
Summary of the method: as §1

Chain of HSF1 (Q00613 whole entry): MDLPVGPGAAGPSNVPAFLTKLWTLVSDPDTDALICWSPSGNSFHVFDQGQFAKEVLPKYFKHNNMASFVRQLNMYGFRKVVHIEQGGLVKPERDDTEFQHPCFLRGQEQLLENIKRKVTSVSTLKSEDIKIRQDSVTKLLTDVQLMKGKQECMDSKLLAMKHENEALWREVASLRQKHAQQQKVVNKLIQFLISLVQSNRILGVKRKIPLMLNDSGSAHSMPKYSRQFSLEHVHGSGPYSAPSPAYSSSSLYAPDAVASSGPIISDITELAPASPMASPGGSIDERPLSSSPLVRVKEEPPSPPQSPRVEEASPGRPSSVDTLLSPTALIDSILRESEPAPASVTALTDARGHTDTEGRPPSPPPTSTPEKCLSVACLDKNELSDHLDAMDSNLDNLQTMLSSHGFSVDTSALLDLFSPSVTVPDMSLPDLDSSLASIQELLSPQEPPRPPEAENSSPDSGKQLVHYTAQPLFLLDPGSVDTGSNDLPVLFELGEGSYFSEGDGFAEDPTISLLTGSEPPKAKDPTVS
Chain of ETV1 (P50549 whole entry): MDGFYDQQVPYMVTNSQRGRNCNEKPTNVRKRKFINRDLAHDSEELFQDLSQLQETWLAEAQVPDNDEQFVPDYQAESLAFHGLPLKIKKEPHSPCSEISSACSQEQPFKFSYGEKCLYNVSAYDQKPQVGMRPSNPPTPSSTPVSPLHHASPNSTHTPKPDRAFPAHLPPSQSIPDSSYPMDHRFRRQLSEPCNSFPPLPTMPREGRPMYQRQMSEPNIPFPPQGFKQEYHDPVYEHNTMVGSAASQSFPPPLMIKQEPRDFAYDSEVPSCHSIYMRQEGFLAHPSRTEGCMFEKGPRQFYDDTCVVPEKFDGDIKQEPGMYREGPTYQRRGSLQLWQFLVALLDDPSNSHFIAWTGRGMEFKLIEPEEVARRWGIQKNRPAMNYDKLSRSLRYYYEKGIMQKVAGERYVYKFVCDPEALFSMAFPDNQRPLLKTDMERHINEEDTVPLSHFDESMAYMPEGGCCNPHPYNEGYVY
Chain of SPIB (Q01892 whole entry): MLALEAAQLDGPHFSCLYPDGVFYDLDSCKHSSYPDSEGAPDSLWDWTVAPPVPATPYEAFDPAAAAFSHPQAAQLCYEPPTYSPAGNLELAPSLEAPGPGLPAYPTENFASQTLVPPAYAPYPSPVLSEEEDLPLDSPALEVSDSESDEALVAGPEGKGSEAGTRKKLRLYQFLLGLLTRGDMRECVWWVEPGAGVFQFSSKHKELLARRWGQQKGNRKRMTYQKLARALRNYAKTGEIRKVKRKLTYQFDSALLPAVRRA
Chain of ELF4 (Q99607 whole entry): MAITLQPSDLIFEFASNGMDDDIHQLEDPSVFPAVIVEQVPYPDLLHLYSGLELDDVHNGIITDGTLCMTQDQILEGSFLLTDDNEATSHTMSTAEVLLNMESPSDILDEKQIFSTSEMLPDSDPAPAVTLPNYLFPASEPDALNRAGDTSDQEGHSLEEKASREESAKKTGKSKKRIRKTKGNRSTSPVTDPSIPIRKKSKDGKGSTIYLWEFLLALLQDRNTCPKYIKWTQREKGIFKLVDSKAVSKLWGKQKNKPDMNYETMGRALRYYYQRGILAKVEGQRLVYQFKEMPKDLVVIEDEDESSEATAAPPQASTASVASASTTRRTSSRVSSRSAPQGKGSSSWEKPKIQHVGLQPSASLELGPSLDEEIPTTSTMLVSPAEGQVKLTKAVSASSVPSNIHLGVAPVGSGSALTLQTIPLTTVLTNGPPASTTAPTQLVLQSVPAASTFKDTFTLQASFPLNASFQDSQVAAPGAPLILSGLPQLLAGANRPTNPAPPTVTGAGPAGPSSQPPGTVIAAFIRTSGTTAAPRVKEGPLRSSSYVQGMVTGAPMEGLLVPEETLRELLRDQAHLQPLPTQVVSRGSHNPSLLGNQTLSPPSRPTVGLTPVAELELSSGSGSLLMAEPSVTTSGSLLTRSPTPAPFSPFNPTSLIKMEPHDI
Chain of CRX (O43186 whole entry): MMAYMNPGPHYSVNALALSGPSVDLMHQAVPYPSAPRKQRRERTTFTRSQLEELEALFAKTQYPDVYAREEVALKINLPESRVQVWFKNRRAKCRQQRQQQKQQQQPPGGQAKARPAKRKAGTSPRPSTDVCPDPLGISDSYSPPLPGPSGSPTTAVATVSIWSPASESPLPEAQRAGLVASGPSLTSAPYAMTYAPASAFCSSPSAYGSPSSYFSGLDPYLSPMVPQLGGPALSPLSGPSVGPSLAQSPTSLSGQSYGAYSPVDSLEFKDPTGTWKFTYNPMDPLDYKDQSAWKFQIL
Chain of ELF1 (P32519 whole entry): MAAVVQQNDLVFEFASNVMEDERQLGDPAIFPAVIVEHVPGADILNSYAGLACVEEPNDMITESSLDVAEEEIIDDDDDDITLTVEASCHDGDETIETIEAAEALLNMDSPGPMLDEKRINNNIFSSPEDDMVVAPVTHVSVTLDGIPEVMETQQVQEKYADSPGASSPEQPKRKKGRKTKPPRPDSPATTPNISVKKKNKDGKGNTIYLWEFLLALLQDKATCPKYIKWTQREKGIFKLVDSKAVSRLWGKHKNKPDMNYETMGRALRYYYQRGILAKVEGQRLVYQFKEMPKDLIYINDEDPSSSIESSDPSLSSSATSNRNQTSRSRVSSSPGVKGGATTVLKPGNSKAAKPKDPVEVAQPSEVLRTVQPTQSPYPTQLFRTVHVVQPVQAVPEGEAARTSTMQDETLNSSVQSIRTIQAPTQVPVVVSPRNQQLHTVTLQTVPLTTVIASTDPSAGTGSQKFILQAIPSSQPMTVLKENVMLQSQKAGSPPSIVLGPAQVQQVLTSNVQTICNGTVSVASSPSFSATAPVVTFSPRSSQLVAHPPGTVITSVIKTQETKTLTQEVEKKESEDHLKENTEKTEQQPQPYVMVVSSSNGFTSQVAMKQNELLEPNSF
Chain of ETV5 (P41161 whole entry): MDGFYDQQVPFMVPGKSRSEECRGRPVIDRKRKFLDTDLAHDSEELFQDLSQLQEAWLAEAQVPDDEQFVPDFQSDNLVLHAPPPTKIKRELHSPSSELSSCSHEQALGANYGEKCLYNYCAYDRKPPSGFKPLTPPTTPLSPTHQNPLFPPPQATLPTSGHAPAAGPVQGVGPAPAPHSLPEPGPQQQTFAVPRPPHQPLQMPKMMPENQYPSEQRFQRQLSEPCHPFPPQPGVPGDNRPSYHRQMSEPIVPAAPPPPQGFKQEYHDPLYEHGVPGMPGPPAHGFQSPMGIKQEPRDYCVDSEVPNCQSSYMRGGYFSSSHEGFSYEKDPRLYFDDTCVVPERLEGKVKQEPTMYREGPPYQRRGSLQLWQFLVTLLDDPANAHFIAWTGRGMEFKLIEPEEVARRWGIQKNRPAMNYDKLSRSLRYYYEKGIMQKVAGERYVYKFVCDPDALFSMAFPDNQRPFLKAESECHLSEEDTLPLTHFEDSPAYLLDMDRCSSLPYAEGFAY

Q: How did the binding signal [1] turn out when TTCTCC was run?
A: 1.42 fold enrichment (6-mer frequency, TF over GST control)

Q: And the binding signal [2]?
A: 1.45 fold enrichment (6-mer frequency, TF over GST control)

Q: What about the binding signal [3] of the same sequence?
A: 1.6 fold enrichment (6-mer frequency, TF over GST control)

Q: What about the binding signal [4] of the same sequence?
A: 1.43 fold enrichment (6-mer frequency, TF over GST control)

Q: And the binding signal [5]?
A: 1.56 fold enrichment (6-mer frequency, TF over GST control)

Q: What about the binding signal [6] of the same sequence?
A: 1.62 fold enrichment (6-mer frequency, TF over GST control)

Q: What about the binding signal [7] of the same sequence?
A: 1.63 fold enrichment (6-mer frequency, TF over GST control)

Q: And the binding signal [8]?
A: 1.61 fold enrichment (6-mer frequency, TF over GST control)

Q: And the binding signal [9]?
A: 1.6 fold enrichment (6-mer frequency, TF over GST control)

Q: And the binding signal [10]?
A: 1.63 fold enrichment (6-mer frequency, TF over GST control)

Q: What about the binding signal [11] of the same sequence?
A: 1.49 fold enrichment (6-mer frequency, TF over GST control)

Q: And the binding signal [12]?
A: 1.98 fold enrichment (6-mer frequency, TF over GST control)

Q: What about the binding signal [13] of the same sequence?
A: 1.37 fold enrichment (6-mer frequency, TF over GST control)

Q: And the binding signal [14]?
A: 1.51 fold enrichment (6-mer frequency, TF over GST control)

Q: And the binding signal [15]?
A: 1.63 fold enrichment (6-mer frequency, TF over GST control)

Q: What about the binding signal [16] of the same sequence?
A: 1.39 fold enrichment (6-mer frequency, TF over GST control)

Q: What about the binding signal [17] of the same sequence?
A: 1.4 fold enrichment (6-mer frequency, TF over GST control)

Q: And the binding signal [18]?
A: 1.51 fold enrichment (6-mer frequency, TF over GST control)

Q: What about the binding signal [19] of the same sequence?
A: 1.45 fold enrichment (6-mer frequency, TF over GST control)

Source: article PMC7862700, “An all-to-all approach to the identification of sequence-specific readers for epigenetic DNA modifications on cytosine”
